RGS7-Gao reg: regulators of human RGS7-Galphao interaction. binding response (% of control), % at 10 µM. P09471. Multiplexed bead flow cytometry, RGS7-Galphao binding; actives lie on both sides. 220,000 compounds, 0.35% hits. AID 1439; in the data active = binding response below about 49% or above about 150%; inconclusive = no clear call, values can overlap the other calls; inactive = in between;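 also: fluorescent Galphao held in activated GDP-AlF4 state binding bead-coupled RGS7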
Target sequence (P09471 whole entry, looked up): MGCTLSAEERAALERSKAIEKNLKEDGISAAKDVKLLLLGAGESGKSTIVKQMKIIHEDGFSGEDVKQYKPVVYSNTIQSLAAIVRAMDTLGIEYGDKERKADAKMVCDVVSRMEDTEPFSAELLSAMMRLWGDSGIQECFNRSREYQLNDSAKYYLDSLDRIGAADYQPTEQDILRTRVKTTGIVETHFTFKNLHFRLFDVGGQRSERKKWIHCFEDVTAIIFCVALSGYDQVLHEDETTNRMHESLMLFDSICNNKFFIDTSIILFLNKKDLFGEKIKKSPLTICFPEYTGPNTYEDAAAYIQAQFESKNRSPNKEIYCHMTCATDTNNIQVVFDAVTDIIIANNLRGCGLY
Avidin fluor: avidin bead compound fluorescence profile; Avidin beads, compound fluorescence 488/530 nm, flow cytometry; active compounds read high; fluorescence (KMESF) at 10 µM; 220,000 compounds, 0.38% hits; AID 1775; in the data active = fluorescence above about 47
RGS16-Gao HTS: modulates binding between human RGS16 and Galphao | O15492+P09471 | bead-based flow cytometry RGS16-Galphao binding, fluorescence; actives lie on both sides | binding response (% of control), % at 10 µM | 220,000 compounds, 0.38% hits | AID 1441;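 also: Galphao activated by GDP with aluminum fluoride before binding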
RGS8-Gao reg: human RGS8-Galphao interaction regulation | P09471 | multiplexed bead flow cytometry, RGS8-Galphao binding; actives lie on both sides | response (percent of control binding), % at 10 µM | 220,000 compounds, 0.34% hits | AID 1423; in the data active = response below about 60% or above about 140%; inactive = in between;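 also: Galphao activated as the GDP aluminium fluoride complex binding bead-coupled RGS8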
RGS4-Gao reg: modulates binding of RGS4 to human Galphao; 220,000 compounds, 0.33% hits; Multiplexed bead flow cytometry; actives lie on both sides; binding response (% of control), % at 10 µM; AID 1415; P09471; in the data active = binding response below about 49% or above about 150%; inactive = in between;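 also: fluorescent Galphao activated with aluminum fluoride binding bead-coupled RGS4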
GSH bead fluor: compound fluoresces at 488/530 nm on GSH beads; fluorescence (KMESF) at 10 µM; GSH beads flow cytometry, compound fluorescence 488/530 nm; active compounds read high; 190,000 compounds, 0.25% hits; in the data active = fluorescence above about 89;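 also: glutathione beads carrying GST-tagged Bcl family fusion proteins plus one bare bead set; values are compound well signal with DMSO vehicle wells as background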
RGS-Gao: RGS4-Galphao interaction regulator (human) | shares compounds with RGS16-Gao HTS | multiplexed bead flow cytometry, RGS–Galpha-o binding | RGS4–Galpha-o binding response, % at 10 µM | 1,600 compounds, 99% hits | AID 1504;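 also: fluorescently labeled Galpha-o bound to GDP with aluminium fluoride binding biotinylated RGS beads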
Target sequence (P09471 whole entry, looked up): as above
Target sequence (P49798 whole entry, looked up): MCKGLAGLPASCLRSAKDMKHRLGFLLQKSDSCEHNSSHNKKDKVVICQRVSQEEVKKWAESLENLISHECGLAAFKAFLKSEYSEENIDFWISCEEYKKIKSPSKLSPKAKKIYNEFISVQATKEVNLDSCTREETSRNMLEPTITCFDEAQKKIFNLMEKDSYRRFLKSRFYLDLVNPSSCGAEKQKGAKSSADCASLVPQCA
Biotin-avidin: interferes with biotinylated probe binding to avidin beads | 1,700 tested, under 10 active | shares compounds with RGS16-Gao HTS | inhibition, % at 10 µM | streptavidin beads, fluorescein-biotin binding, flow cytometry;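 active = inhibition above 50%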;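 also: median green fluorescence of gated singlet beads compared with DMSO control wells; 0% = DMSO wells and 100% = complete loss of bead fluorescence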
RGS8-Gao single: confirmation of regulators of human RGS8-Galphao interaction; shares compounds with RGS16-Gao HTS; binding response (% of control), % at 10 µM; 1,700 compounds, 3% hits; bead-based flow cytometry RGS8-Galphao binding, fluorescence; actives lie on both sides; in the data active = binding response below about 72% or above about 130%; inactive = in between;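 also: Galphao activated as GDP AlF4 complex before binding bead RGS8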
RGS7-Gao confirm: confirmation of regulators of human RGS7-Galphao interaction; 1,700 compounds, 7.8% hits; shares compounds with RGS16-Gao HTS; response (percent of control binding), % at 10 µM; bead-based flow cytometry RGS7-Galphao binding; actives lie on both sides; AID 1837; in the data active = response below about 75% or above about 130%; inactive = in between;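 also: fluorescent Galphao activated with GDP and aluminum fluoride binding bead-coupled RGS7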
RGS16-Gao single: confirmation of regulators of human RGS16-Galphao interaction | bead-based flow cytometry, RGS16-Galphao binding; actives lie on both sides | response (% of control binding), % at 10 µM | 1,700 compounds, 4% hits | shares compounds with RGS16-Gao HTS | AID 1838; in the data active = response below about 74% or above about 130%; inactive = in between;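 also: Galphao activated as the GDP aluminium fluoride complex binding bead-coupled RGS16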
RGS4-Gao single: RGS4-Galphao interaction regulation, single point confirmation; 1,700 compounds, 4% hits; AID 1840; RGS4-Galphao binding, multiplexed bead flow cytometry; actives lie on both sides; shares compounds with RGS16-Gao HTS; binding response (% of control), % at 10 µM; in the data active = binding response below about 74% or above about 130%; inactive = in between
RGS19-Gao single: RGS19-Galphao interaction regulation, single point confirmation | shares compounds with RGS16-Gao HTS | bead-based flow cytometry RGS19-Galphao binding; actives lie on both sides | response (percent of control binding), % at 10 µM | 1,700 compounds, 5% hits | AID 1841; in the data active = response below about 50% or above about 160%; inactive = in between;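 also: 100% = no compound control and 0% = blank background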
* = called active by the depositor; i = inactive; ? = inconclusive; nt = not tested or not shown; [ ] = dose if it differs, or a comment. The list is not random: actives were taken first. Their share in the collection is about 1.2%. Unless noted, no rule for the calls is given here.

SMILES	RGS7-Gao reg	Avidin fluor	RGS16-Gao HTS	RGS8-Gao reg	RGS4-Gao reg	GSH bead fluor	RGS-Gao	Biotin-avidin	RGS8-Gao single	RGS7-Gao confirm	RGS16-Gao single	RGS4-Gao single	RGS19-Gao single
Cc1cccc(-c2nc3cc(NC(=O)C4CCCO4)ccc3o2)c1 (stereo unspecified)	107	17	179*[activator]	119	109	10	109*	0	104	104	109	104	99
CCN1c2ccc(S(=O)(=O)N3CCOCC3)cc2N(Cc2ccc(OC)cc2)C1C (stereo unspecified)	50*	16	50	59*	48*	11	nt	0	100	96	95	97	96
CC(C)NC(=O)c1ccccc1NC(=O)Cc1ccc([N+](=O)[O-])cc1	?	8	102	99	99	19	nt	nt	nt	nt	nt	nt	nt
O=C(Nc1ccc(O)c2c(=O)cc(-c3ccccc3Cl)oc12)c1cccs1	?	7	108	102	99	nt	nt	nt	nt	nt	nt	nt	nt
O=C1CC(/C=C/c2ccncc2)=Nc2ccccc2N1	162*[activator]	99*	96	96	117	24	117*	-2	102	100	103	102	89
CC1=[N+](C)c2ccc3ccccc3c2C1(C)C	96	4	95	98	96	18	nt	nt	nt	nt	nt	nt	nt
Cc1cc(NC(=O)CN2C(=O)NC3(CCC(C)CC3)C2=O)no1 (stereo unspecified)	23*	-1	-10	23*	24*	10	nt	i	99	100	100	104	101
O=C(Nc1ccc(Nc2ccncc2)cc1)c1ccc(Nc2ccnc3ccc([N+](=O)[O-])cc23)cc1	?	-1	36	59*	24*	nt	nt	-1	104	88	99	90	87
FC(F)(F)c1cccc(Cc2noc(CN3CCC(c4ccncc4)CC3)n2)c1	103	7	109	105	102	14	nt	nt	nt	nt	nt	nt	nt
Cc1cnc(-c2nnc(N(C)C(=O)C3CCCO3)s2)cn1 (stereo unspecified)	57	3	-47*	69	56	11	56*	2	98	96	95	97	101
Cc1ccc(/C=N/NC(=O)c2ccc3nc[nH]c3c2)o1	?	128*	92	95	156*[activator]	nt	nt	3	98	90	98	96	78
CCc1nnc(NC(=O)CSc2nc(-c3ccccc3)cc(-c3ccc(OC)cc3)c2C#N)s1	101	14	102	103	101	18	nt	nt	nt	nt	nt	nt	nt
Cn1c(COc2ccccc2)nnc1SCC(=O)Nc1ccc2c(c1)OCO2	85	8	-21*	77	83	9	83*	0	97	97	97	98	89
CCOC(=O)c1sc(NC(=O)COC(=O)CNC(=O)C2CCCCC2)c(C(=O)OCC)c1C	104	5	93	101	95	10	nt	nt	nt	nt	nt	nt	nt
COc1ccc(S(=O)(=O)NCCc2nnc3ccc(SCC(=O)Nc4nc(C)cs4)nn23)cc1	99	5	101	101	98	8	nt	nt	nt	nt	nt	nt	nt
C=C1CCN([C@@H](C)C(=O)NCc2ccc(Cl)cc2)S(=O)(=O)c2ccccc21	?	8	96	102	98	nt	nt	nt	nt	nt	nt	nt	nt
Nc1c(Cl)cc(Cl)cc1C(=O)OCC(=O)N1CCCC1	9.7*	-4	4.0*	14*	11*	43	nt	0	108	109	105	107	110
COc1ccc(OC)c(-n2nnnc2SCC(=O)Nc2ccccc2N2CCOCC2)c1	96	9	98	100	98	10	nt	nt	nt	nt	nt	nt	nt
CCOc1ccc2nc(Nc3nc(CSc4nnnn4-c4ccccc4)cc(=O)[nH]3)nc(C)c2c1	104	6	106	104	103	23	nt	nt	nt	nt	nt	nt	nt
COc1ccc(-c2ccc(SCC(=O)Nc3cccc(C(C)=O)c3)nn2)cc1OC	106	10	122	113	116	13	nt	nt	nt	nt	nt	nt	nt
COC(=O)C1=C(C)N(Cc2ccco2)C(=O)/C1=C\c1ccc(N(C)C)cc1	110	14	231*[activator]	130	111	7	111*	0	100	98	102	101	106
Clc1ccc(-c2nc(-c3cc4cc(Cl)ccc4o3)cs2)cc1	?	11	104	106	97	nt	nt	nt	nt	nt	nt	nt	nt
CSc1nnc(NC(=O)c2ccc(C)c(S(=O)(=O)N3CCOCC3)c2)s1	14*	0	9.3*	12*	18*	29	nt	2	102	104	104	106	103
Cc1ccc(-n2nnnc2C(=Cc2ccc(N(C)C)cc2)c2nnnn2-c2ccc(C)cc2)cc1	18*	nt	11*	14*	23*	17	nt	1	113	100	118	102	91
O=C(COc1ncnc2ccccc12)Nc1cc([N+](=O)[O-])ccc1F	?	13	102	105	110	nt	nt	nt	nt	nt	nt	nt	nt
SMILES	RGS7-Gao reg	Avidin fluor	RGS16-Gao HTS	RGS8-Gao reg	RGS4-Gao reg	GSH bead fluor	RGS-Gao	Biotin-avidin	RGS8-Gao single	RGS7-Gao confirm	RGS16-Gao single	RGS4-Gao single	RGS19-Gao single
O=C(N=Nc1c(O)[nH]c2ccc(Br)cc12)c1cc(-c2cccc3ccccc23)n[nH]1	83	9	8.3*	67	89	9	89*	-1	93	90	98	96	123
CC(C)CCOc1cccc(OCC(=O)O)c1	375*[activator]	84*	352*[activator]	130	422*[activator]	63	nt	4	97	72*	87	85	58
COC(=O)c1cc(NC(=O)CN2C(=O)CSC2=O)ccc1Cl	109	15	111	97	105	11	nt	nt	nt	nt	nt	nt	nt
COc1cc2[nH]c(=S)n(C3CC3)c(=O)c2cc1OC	?	9	102	100	103	12	nt	nt	nt	nt	nt	nt	nt
COc1ccccc1-c1nnc2n1N=C(c1ccc(O)c(O)c1)CS2	47*	4	22	59*	56	9	56*	-2	91	83	87	91	89
CCOc1ccc(OCC)c(NC(=O)C2CCN(c3ncccn3)CC2)c1	101	15	104	100	100	33	nt	nt	nt	nt	nt	nt	nt
COc1ccc(NC2=CC(=O)CC(c3ccccc3)C2)cc1 (stereo unspecified)	112	10	77	87	106	28	nt	nt	nt	nt	nt	nt	nt
